Experimental data taken from PubChem BioAssay (NCI).
About 83,000 compounds went through this panel and 20% of them were active in at least one assay; those are over-represented in the sample as a whole.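 Testing used 96-well plates and a 48-hour single-concentration exposure. Example: -40 means 40% of the starting cells died.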 A number with no mark means an inactive call. Active and inactive are the calls of the source. The calls were made as follows: active = growth percent below 10; inactive = the rest.

test system: HL-60(TB) leukemia; assay: NCI-60 one-dose screen, 48 h (100 = growth as untreated, 0 = no growth, -100 = all killed); details: 10 µM unless noted

| Compound | growth |
| --- | --- |
| O=C(Nc1nc2ccccc2s1)c1cc(-c2ccc(F)cc2)n2nc(-c3ccccc3)cc2n1 | 107% |
| COc1ccc(C(=S)N2CCN(c3cccc(C)c3)CC2)cc1OC | 57.3% |
| O=C1CC(=O)N(c2ccccc2)O1 | 103% |
| COc1ccc(-c2onc(N)c2-c2cc(OC)c3c(c2)OCO3)cc1 | -31.4% (active) |
| COc1ccc(/C=C/C(=O)c2ccc(O)c(CN3CCN(c4cc5c(cc4F)c(=O)c(C(=O)O)cn5C4CC4)CC3)c2)cc1 | 0.375% (active) |
| CC(C)(C)OC(=O)N1CCc2c(sc3ncnc(N/N=C/c4cccc5ccccc45)c23)C1 | 11.5% |
| CC(=O)Nc1nc(C)c(C(=O)N/N=C/N2CCCCC2)s1 | 131% |
| O=[N+]([O-])c1ccc(-c2noc(-c3cccs3)n2)cc1 | 70.1% |
| COc1ccc(-c2[nH]c(=S)n(C(CC3(C)NCC(=O)N3n3c(-c4ccccc4)cc(C)nc3=S)c3ccc(OC)cc3)c(=O)c2Br)cc1 (stereo unspecified) | 59.6% |
| Clc1ccc(C2CC(c3cccc(Nc4ccncc4)c3)=NN2c2ccc(Cl)cc2)cc1 (stereo unspecified) | -45.3% (active) |
| O=C(CSc1oc(-c2ccccc2)nc1S(=O)(=O)c1ccccc1)Nc1ccc(F)cc1 | 63.5% |
| NC(CSC(c1ccccc1)(c1ccccc1)c1cccc2ccccc12)C(=O)O (stereo unspecified) | 88.5% |
| Nc1ncnc(N)c1NC(=O)c1ccc(OCc2ccccc2)cc1 | 108% |
| CC(C)C[C@H](C(=O)N[C@H](C(N)=O)C(C)C)N1CC=CCN(OCc2ccccc2)S1(=O)=O | 119% [2.5 µM] |
| O=C1CSC(c2ccccc2Cl)N1c1nnc(-c2ccncc2)o1 (stereo unspecified) | 95.2% |
| O=S(=O)(NCCNc1nccc(-c2c(-c3ccc(F)cc3)nc3sccn23)n1)c1ccc(F)cc1 | 117% |
| Cn1cc(-c2nn3cc(-c4ccccc4)nc3s2)c2ccccc21 | 84.8% |
| Clc1ccc(Nc2ccnc(NCCNc3ccnc4cc(Cl)ccc34)n2)cc1 | -71% (active) |
| CCCCn1c(-c2cccc(OC)c2)nc2cc(OC)c(OC)cc2c1=O | 78.3% |
| Cc1ccc(NC(=O)c2sc3nc(C)c(C(=O)c4ccccc4)cc3c2N)cc1 | 84.2% |
| CC(=O)c1ccc2c(c1)CCN2 | 106% |
| CCOC(=O)n1ccn(C)c1=S | 101% |
| CSc1cccc([N+](=O)[O-])c1 | 91.7% |
| COc1cc(-c2cc(-c3ccc(Nc4nc(Nc5ccccc5)nc(Nc5ccc(Cl)cc5)n4)cc3)nc(N)n2)cc(OC)c1OC | 96.8% |
| N#CC(C#N)=Cc1cc2ccccc2nc1Oc1ccc(C(F)(F)F)cc1 | 78.4% |
| O=C1/C(=C/c2ccc(C(F)(F)F)cc2)COc2ccc(O)c(O)c21 | -26.1% (active) |
